Experimental findings from PubChem BioAssay are described below.

Molecules are shown by their SMILES. Unmarked numbers belong to inactive results.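 The calls were made as follows, unless noted: active = inhibition over a set limit, the all-compound mean plus 3 SD, in both replicate runs; inconclusive = over that limit in just one replicate run; inactive = at or under that limit in both runs.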 Results filed as inconclusive are left out.

A short description of the first experiment: viability of PTEN-null HCT116 cells – cell-based, HCT116 clonal line, CellTiter-Glo, pilot screen (AID 824;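 active = viability at or below 27.92% in each of two runs, the all-compound median minus 4 SD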;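 also: 0% = 20 µM Hyamine control and 100% = vehicle cell control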). The following applies: HCT116 PTEN-deleted viability, 60 h, at 10 µM, hits give low values.
`Cc1cc(NC(=O)c2ccc3c(c2)C(=O)N(C2CCCCC2)C3=O)no1`: the viability was 41.5%. Same read-out and setting: the figure for `CCOC(=O)N1CCN(C(=O)CN(c2cccc(C)c2)S(=O)(=O)c2ccccc2)CC1` is 97.8%. Still for that read-out and setting: the figure for `CCc1ccc(-c2nc(CSCC(=O)N3CCN(c4ncccn4)CC3)c(C)o2)cc1` is 52.6%; for `COc1cc(NC(=O)COc2ccc(-n3cnnn3)cc2)c(OC)cc1Cl` it is 46.9%; for `COc1ccccc1CC(=O)Nc1ccc(-c2nnc(-c3ccco3)o2)cc1` it is 77.7%. The same measure, in the same setting: the value for `CC(=O)c1c(C(C)=O)c(C)n(-c2nc(-c3ccccc3)c(C)s2)c1C` was 91.4%; that for `COc1ccc(-c2nc(SC)n(C)c(=O)c2C#N)cc1OC` was 87.9%.

The nature of the next experiment: RAM pathway blockade in budding yeast – dse1pr::URA3 reporter, 5-FOA selection, pilot screen (AID 869).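 Also: 0% = DMSO wells with no growth and 100% = 10 µM 1-NA-PP1 with full growth; RAM network block rescues cells from 5-FOA so hits raise OD615 growth.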 The following applies: S. cerevisiae dse1pr::URA3 5-FOA growth, OD615, 2 d; at 10 µM; hits give high values; strain carries analog-sensitive mutant Cbk1 kinase.
Turning to `COc1cc(NS(=O)(=O)c2ccc(NC(=O)COc3ccc(C)cc3)cc2)nc(OC)n1`, the inhibition is 1.73%. The same measure, in the same setting: the figure for `CC(=O)c1ccc(N2CCN(C(=O)c3ccc(NC(=O)C4CCCO4)cc3)CC2)cc1` (stereo not given) is 2.3%; for `CCN(CC)S(=O)(=O)c1ccc2oc(C(=O)NCC3COc4ccccc4O3)c(C)c2c1` (stereo not given) it is 2.5%; for `C(=N\c1nccs1)/c1c[nH]c2ccccc12` it is 2.52%. The same measure, in the same setting: the figure for `COc1cc(C)c(C(C)C)cc1S(=O)(=O)n1cnc(C)c1` is 0.425%.

Turning to `CNC(=O)C1C2C=CC3(O2)C1C(=O)N(CCOC)C3C(=O)NCc1ccc(OC)cc1` (stereo not given), the inhibition is 1.67%.

Consider `CC1CCc2sc3nc(N4CCN(CCO)CC4)n4ncnc4c3c2C1` (stereo not given), for which the inhibition was 0.655%.

For `CCOC(=O)c1cc(NC(=O)OC)c(C)nc1C`, the inhibition is 0.81%.
